IDE exosite inh = displaces the probe from the exo-site of human IDE | P14735 | purified IDE, FL-6b probe fluorescence polarization; stronger effect = lower value | z-score at 20 µM | 6.3% of 17,000 active;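 active = z-score of -3 or lower, meaning strong loss of probe binding signal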;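 also: His-tagged human IDE residues 42-1019 made in E. coli with 30 nM FL-6b probe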
Numbers without * were called inactive. The entries come from a sample that favours hits as a whole.

SMILES	IDE exosite inh
O=C(Nc1ccccc1F)N1CC(=O)N2[C@H](CO)[C@H](c3ccc(C#Cc4ccccc4)cc3)[C@H]2C1	-1.9
CCC(=O)N1CC(=O)N2[C@H](CO)[C@H](c3ccc(C#CC(C)C)cc3)[C@@H]2C1	3.6
COc1ccc(C#Cc2ccc([C@@H]3[C@H](CO)N4C(=O)CN(C(=O)c5ccncc5)C[C@@H]34)cc2)cc1	3.3
N#C[C@H]1[C@@H](c2ccccc2)[C@@H](CO)N1C(=O)c1ccc2c(c1)OCO2	0.52
CCCC#Cc1ccc([C@@H]2[C@@H](CO)N3C(=O)CN(C(=O)Cc4cccnc4)C[C@H]23)cc1	2.3
CC(=O)N1CC(=O)N2[C@H](CO)[C@H](c3ccc(C#Cc4cccnc4)cc3)[C@@H]2C1	2.1
Cc1ccccc1-c1ccc(C2[C@H]3CNC[C@@H]2N3S(=O)(=O)c2ccccc2C)cc1 (stereo partly specified)	-0.51
CN1c2ccc(Br)cc2[C@@H]2[C@@H](CCN2C(=O)CN2CCOCC2)[C@@H]1CO	2
O=C(c1cccnc1)N1CC(=O)N2[C@@H](CO)[C@H](c3ccc(-c4cccnc4)cc3)[C@@H]2C1	-0.79
O=C(NC1Cc2ccccc2C1)[C@H]1N[C@H]2c3cccc(=O)n3C[C@H]2[C@@H]1CO	0.95
Cc1ccc(-c2ccc([C@@H]3[C@H](CO)N4CCCCN(Cc5cncnc5)C[C@@H]34)cc2)cc1	0.21
Cc1ccccc1-c1ccc([C@H]2[C@@H](CO)N3CCCCN(S(=O)(=O)Cc4ccccc4)C[C@@H]23)cc1	-1.6
CCNC[C@H]1[C@@H](c2ccccc2)[C@@H](CO)N1C(=O)Cc1ccccn1	1.4
C[C@@H]1CN([C@@H](C)CO)C(=O)c2ccccc2-c2ccccc2CO[C@@H]1CN(C)Cc1ccc(Oc2ccccc2)cc1	-0.096
Cc1ccc(-c2ccc([C@H]3[C@H](CO)N4C(=O)CN(C(=O)NC(C)C)C[C@@H]34)cc2)cc1	-0.41
COc1ccccc1-c1ccc([C@H]2[C@@H](CO)N(C(=O)NC(C)C)[C@H]2C#N)cc1	-16*
O=C1CN(Cc2ccccc2)C[C@H]2[C@H](c3ccc(Br)cc3)[C@@H](CO)N12	-2.9
N#C[C@H]1[C@@H](c2ccc(C#CC3CC3)cc2)[C@@H](CO)N1S(=O)(=O)c1ccccc1	1.7
CN1C(=O)c2cc(NC(=O)C3CCOCC3)ccc2OC[C@@H]2O[C@H](CC(=O)NCC3CCCCC3)CC[C@@H]21	0.62
O=C(Cc1ccccn1)N1CC(=O)N2[C@@H](CO)[C@@H](c3ccc(C#CC4CCCCC4)cc3)[C@@H]2C1	0.97
O=C(Cc1cccnc1)N1CC(=O)N2[C@H](CO)[C@@H](c3ccc(-c4cccc(F)c4)cc3)[C@@H]2C1	-3.4*
CS(=O)(=O)N1CC(=O)N2[C@H](C1)[C@H](c1ccc(C#Cc3ccccc3)cc1)[C@@H]2CO	-5.3*
O=C(CC1CC1)N1CC(=O)N2[C@H](C1)[C@H](c1ccc(/C=C/c3ccccc3)cc1)[C@@H]2CO	-3.8*
CC(C)C#Cc1ccc([C@@H]2[C@H](CO)N3CCCCN(CC4CC4)C[C@@H]23)cc1	1.2
COCC(=O)N1CCCCN2[C@H](C1)[C@@H](c1ccc(-c3ccc(OC)cc3)cc1)[C@@H]2CO	1.4
SMILES	IDE exosite inh
O=C(c1ccccc1)N1CC(=O)N2[C@@H](CO)[C@@H](c3ccc(C#CC4CC4)cc3)[C@@H]2C1	1
C/C=C/c1ccccc1[C@H]1[C@@H](C#N)N(C(=O)NC2CCCCC2)[C@H]1CO	0.89
CCC(=O)N1CC[C@@H]2[C@H](CO)Nc3ccc(C#Cc4ccccc4F)cc3[C@@H]21	1.4
COCC#Cc1ccc([C@H]2[C@H]3CN(Cc4cncnc4)CCCCN3[C@H]2CO)cc1	1.3
CC(C)(O)C#Cc1ccc([C@H]2[C@H]3CN(C(=O)c4cccnc4)CCCCN3[C@H]2CO)cc1	0.85
Cc1ccccc1-c1ccc([C@@H]2[C@H]3CN(S(=O)(=O)c4cn(C)cn4)CCCCN3[C@H]2CO)cc1	-19*
COCC(=O)N1CCCCN2[C@H](CO)[C@@H](c3ccc(-c4ccccc4)cc3)[C@@H]2C1	-0.53
O=C(c1cccnc1)N1CC(=O)N2[C@H](CO)[C@@H](c3ccc(-c4ccc(F)cc4)cc3)[C@H]2C1	-0.13
COc1ccc(C(=O)Nc2ccc3c(c2)C(=O)N(C)[C@H]2CC[C@H](CC(=O)NCC4CC4)O[C@H]2CO3)cc1	-3.6*
COCC(=O)N1CCCCN2[C@H](CO)[C@H](c3ccc(-c4cccc(C)c4)cc3)[C@H]2C1	-4.7*
O=C(CC1CC1)N1CC2(C1)[C@H](c1ccccc1)[C@H](CO)N2C(=O)c1ccccn1	-1.2
COc1ccc(-c2cn(CC[C@H]3CC[C@H](NC(=O)c4cnccn4)[C@H](CO)O3)nn2)cc1	0.18
CC(C)NC(=O)N1[C@@H](CO)[C@@H](c2ccccc2)C12CN(C(=O)c1ccccn1)C2	0.73
O=C(Nc1cccc(F)c1)N1CC(=O)N2[C@H](CO)[C@H](c3ccc(-c4cccc(F)c4)cc3)[C@H]2C1	0.29
CCN1[C@@H]2c3ccc(-c4ccc(F)cc4)c(=O)n3C[C@H]1[C@H](CO)[C@H]2C(=O)Nc1nccs1	2.2
OC[C@@H]1[C@H](c2ccc(-c3ccc(F)cc3)cc2)[C@H]2CN(Cc3cccnc3)CCCCN12	1.2
O=C(C1CC1)N1CC(=O)N2[C@H](CO)[C@H](c3ccc(-c4ccccc4F)cc3)[C@@H]2C1	1.2
Cc1ccc(S(=O)(=O)N2C[C@@H]3N[C@H](C2)C3c2ccc(-c3ccc(C(=O)N(C)C)cc3)cc2)cc1 (stereo partly specified)	1.1
O=C(C1CCOCC1)N1CC(=O)N2[C@H](C1)[C@@H](c1ccc(C#Cc3cccc(F)c3)cc1)[C@@H]2CO	-9.4*
O=S(=O)(c1ccccc1)N1CCCCN2[C@H](CO)[C@H](c3ccc(-c4ccccc4)cc3)[C@H]2C1	4
C[C@@H]1CCCCO[C@@H](CN(C)S(=O)(=O)c2cn(C)cn2)[C@H](C)CN([C@H](C)CO)C(=O)c2cc(NC(=O)Nc3cccc4ccccc34)ccc2O1	-0.11
COCC(=O)N1CCCCN2[C@@H](CO)[C@H](c3ccc(C#Cc4ccc(OC)cc4)cc3)[C@@H]2C1	-3.1*
COc1ccc(S(=O)(=O)Nc2ccc3c(c2)OC[C@H](C)NC[C@@H](C)[C@H](OC)CN(C)C3=O)cc1	0.62
COc1ccc(NC(=O)N2CC(=O)N3[C@H](C2)[C@H](c2ccc(Br)cc2)[C@@H]3CO)cc1	0.35
O=C(NC[C@@H]1[C@@H](c2ccccc2)[C@@H](CO)N1C(=O)C1CCC1)NC1CCCC1	0.14
SMILES	IDE exosite inh
O=C(NC[C@@H]1N[C@@H](CO)[C@H]1c1ccccc1)C1CCC1	2.5
COc1ccc(-c2ccc([C@@H]3[C@H]4CN(C(=O)C5CCCC5)CC(=O)N4[C@H]3CO)cc2)cc1	-1.1
COCCNC(=O)C[C@@H]1CC[C@H]2[C@@H](COC[C@H](O)CN2Cc2ccc(Cl)c(Cl)c2)O1	1.4
COCC(=O)N1CC(=O)N2[C@@H](CO)[C@@H](c3ccc(-c4ccccc4F)cc3)[C@@H]2C1	-1.1
CCCN1C[C@@H](C)[C@@H](OC)CN(C)C(=O)c2cc(NC(=O)C3CCC3)ccc2OC[C@@H]1C	-0.17
CN(C)CC(=O)N1[C@H](C#N)[C@@H](c2ccc(-c3ccc(C(=O)N(C)C)cc3)cc2)[C@@H]1CO	1.7
COCC#Cc1ccc([C@@H]2[C@@H](CO)N3CCCCN(S(=O)(=O)c4ccc(OC)cc4)C[C@H]23)cc1	1.2
CN(C)CC#Cc1ccc([C@H]2[C@H]3CN(C(=O)CN(C)C)CCCCN3[C@H]2CO)cc1	4.6
COc1cccc(C#Cc2ccc([C@@H]3[C@H]4CN(C(=O)Cc5cccnc5)CC(=O)N4[C@H]3CO)cc2)c1	-5*
